Several values for one entry are separate records, joined by “and”; a condition that tells them apart may be missing. Identical values can stand only once. Inconclusive results are not listed. Where a call stands in place of a potency, no number is given. Some compounds were tested as several samples or in several runs, with calls that do not always agree. Activity calls are given as the source filed them. The call rests on the fitted dose curve; in most records, active means well fitted cell-killing curve with a large enough effect in the repeat runs; inconclusive means weak or mixed curves, or effect the other way; inactive means flat fitted curve, though single readings scatter.
Assay: Human pregnane X receptor (PXR) small molecule agonists, qHTS cell viability counter screen (AID 1346977); further: nearly all actives have a fitted effect of over 50% in size
Settings: PXR-Luc HepG2 viability, CellTiter-Fluor, 24 h; series mostly up to 92.4 µM
Excerpt: U.S. Tox21 Program National Center for Advancing Translational Sciences [NCATS] NIH Chemical Genomics Center [NCGC] U.S. Environmental Protection Agency [EPA] National Institutes of Environmental Health Sciences [NIEHS] National Toxicology Program [NTP] U.S. Food and Drug Administration [FDA] Tox21 Assay Overview: The human pregnane X receptor (hPXR) regulates the expression of several drug metabolizing enzymes and induction of these proteins is a major mechanism for developing drug resistance in cancer. One such key enzyme catalyzing the drug metabolism is cytochrome P450 3A4 (CYP3A4). Changes in CYP3A4 expression affect drug metabolism, thereby reducing the therapeutic efficacy and altering toxicological response to a drug and which finally causes adverse drug interaction. To screen Tox21 libraries for compounds that activate hPXR-mediated CYP3A4 gene expression, PXR-Luc HepG2 cells were used. Also cytotoxicity of the compounds was tested in parallel by measuring the cell viability using CellTiter-Fluor assay system in the same wells.
Tox21 Assay Protocol Summary: PXR-Luc HepG2 cells were dispensed at 2,000 per well in 5uL of assay medium containing 5% charcoal-stripped FBS into white solid bottom 1536-well plates (Corning Life Sciences, Corning, NY) using a Multidrop Combi (Thermo Scientific, Waltham, MA) dispenser. The assay plates were incubated at 37 C and 5% CO2 for 5hr, and then 23nL of compounds dissolved in DMSO and positive control were transferred using a Pintool station (Wako, San Diego, CA). The assay plates were incubated at 37C and 5% CO2 for 24hr. For cytotoxicity read, after 23hr incubation at 37C, 1uL CellTiter-Fluor reagent (Promega Corporation, Madison, WI) was added to each well of the assay plates using Flying Reagent Dispenser (FRD, Aurora Discovery, San Diego, CA). After 1hr incubation at 37C and 5% CO2, the fluorescence signal was quantified using a ViewLux plate reader (PerkinElmer, Shelton, CT).
With `NS(=O)(=O)O` the Potency was “inactive”. In the case of `NC1CCCCC1`, the Potency is reported as “inactive”. With `CN(C)CCOC(c1ccccc1)c1ccccc1` the Potency was “inactive”. For `CCCCCCCC(=O)OCC(COC(=O)CCCCCCC)OC(=O)CCCCCCC`, the Potency was “inactive”. For `CN1CCc2cccc3c2[C@H]1Cc1ccc(O)c(O)c1-3`, the Potency was 43.7 µM (active) and 18.1 µM (active) and 29.8 µM (active). With `CC1(C)O[C@@H]2C[C@H]3[C@@H]4CCC5=CC(=O)C=C[C@]5(C)[C@@]4(F)[C@@H](O)C[C@]3(C)[C@]2(C(=O)CO)O1` the Potency was “inactive”. For `CC1(C)S[C@@H]2[C@H](NC(=O)[C@H](N)c3ccccc3)C(=O)N2[C@H]1C(=O)O`, the Potency was “inactive”. For `NC(=O)c1cccnc1`, the Potency was “inactive”. For `Nc1ccc(S(N)(=O)=O)cc1`, the Potency was “inactive”. For `CCN(Cc1c(F)cccc1Cl)c1c([N+](=O)[O-])cc(C(F)(F)F)cc1[N+](=O)[O-]`, the Potency was “inactive”. With `O=C1NS(=O)(=O)c2ccccc21` the Potency was “inactive”. In the case of `CC/C(=C(\c1ccccc1)c1ccc(OCCN(C)C)cc1)c1ccccc1`, the Potency is reported as 25.1 µM (active) [middle of 5 runs]. For `NS(=O)(=O)c1cc2c(cc1Cl)NCNS2(=O)=O`, the Potency was “inactive”. With `CCCCC(CC)C(=O)O` (stereo not given) the Potency was “inactive”. In the case of `CC(O)(P(=O)(O)O)P(=O)(O)O`, the Potency is reported as “inactive”. For `CC(C)C(=O)Nc1ccc([N+](=O)[O-])c(C(F)(F)F)c1`, the Potency was 50.1 µM (active) and inactive. For `O=C(Nc1ncc([N+](=O)[O-])s1)c1cccs1`, the Potency was 23.7 µM (active). For `O=C(O)c1ccccc1`, the Potency was “inactive”. With `CC(C)NCC(O)c1ccc(O)c(O)c1` (stereo not given) the Potency was “inactive”. With `C=C(C)C(=O)OCC(C)O` (stereo not given) the Potency was “inactive”. In the case of `Cc1cn([C@H]2C=C[C@@H](CO)O2)c(=O)[nH]c1=O`, the Potency is reported as “inactive”. For `CS(=O)(=O)OCCCCOS(C)(=O)=O`, the Potency was “inactive”. In the case of `CCCC[P+](CCCC)(CCCC)CCCC`, the Potency is reported as “inactive”. For `Cc1cc(C)nc(NS(=O)(=O)c2ccc(N)cc2)n1`, the Potency was “inactive”. In the case of `CC(C)c1c(C(=O)Nc2ccccc2)c(-c2ccccc2)c(-c2ccc(F)cc2)n1CC[C@@H](O)C[C@@H](O)CC(=O)O`, the Potency is reported as “inactive”. In the case of `Cc1cccc(C)c1`, the Potency is reported as “inactive”. With `Cn1c(=O)c2c(ncn2C)n(C)c1=O` the Potency was 39.8 µM (active) and inactive. With `C1=CC2C3C=CC(C3)C2C1` (stereo not given) the Potency was “inactive”. In the case of `Cc1ncc([N+](=O)[O-])n1CCO`, the Potency is reported as “inactive”. In the case of `C=C1CC[C@H](O)C/C1=C\C=C1/CCC[C@]2(C)[C@@H]([C@H](C)CCCC(C)C)CC[C@@H]12`, the Potency is reported as “inactive”. For `CCCCC1(COC(=O)CCC(=O)O)C(=O)N(c2ccccc2)N(c2ccccc2)C1=O`, the Potency was “inactive”. With `Cc1c(C(=O)O)c(O)cc2c1C(=O)c1c(O)c([C@@H]3O[C@H](CO)[C@@H](O)[C@H](O)[C@H]3O)c(O)c(O)c1C2=O` the Potency was 11.2 µM (active) and 13.7 µM (active) and 23.7 µM (active). With `NC(CO)(CO)CO` the Potency was “inactive”. With `CC(=O)Nc1c(I)c(NC(C)=O)c(I)c(C(=O)O)c1I` the Potency was “inactive”. With `COc1ccc(OC(F)(F)F)cc1CN[C@H]1CCCN[C@H]1c1ccccc1` the Potency was 54.5 µM (active). In the case of `CC(=O)C(=O)O`, the Potency is reported as “inactive”. With `CCCCNC(=O)NS(=O)(=O)c1ccc(C)cc1` the Potency was “inactive”. In the case of `CC(=O)CCC(=O)O`, the Potency is reported as “inactive”. In the case of `Nc1ccc([N+](=O)[O-])cc1O`, the Potency is reported as 30.6 µM (active). With `CN[C@H]1CC[C@@H](c2ccc(Cl)c(Cl)c2)c2ccccc21` the Potency was 29.8 µM (active).

Reference: PubChem BioAssay (Tox21)
Potency means the concentration at half of the fitted maximal effect.
